ADAM10 inh – ADAM10 inhibition, QFRET primary screen; O14672; recombinant ADAM10, EDANS/DABCYL FRET peptide cleavage, 3 h; inhibition, % at 7 µM; AID 720582; 0.62% of 370,000 active;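 active means inhibition above a per-campaign cutoff equal to the mean of compounds falling between control-based bounds plus 3 SD, cut at about 20% in these data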;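 further: 0% = DMSO wells while the 100% control is not disclosed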
FAS-TE inh – FAS thioesterase (human) inhibition | recombinant FAS-TE, OMFH fluorogenic substrate, fluorescence endpoint | inhibition, % at 15 µM | P49327 | 0.67% of 360,000 active;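 active means compounds whose normalised, plate-corrected inhibition of enzyme fluorescence in the single-dose primary screen is 50% or more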;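 further: 0% = DMSO with enzyme and 100% = substrate without enzyme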
GRIN3A LBD mod – NR3A (human) ligand-binding domain modulation; NR3A LBD differential scanning fluorimetry, Tm shift; 0% = protein alone, 100% = glycine-bound protein; Tm shift relative to glycine control, % at 25 µM; 2.5% of 340,000 active;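 active means melting temperature shift of at least 10% of the positive control shift, at one fixed dose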
ADAM17 inh – ADAM17 inhibition, QFRET primary screen; inhibition, % at 6.95 µM; recombinant ADAM17, EDANS/DABCYL FRET peptide cleavage; 0.83% of 370,000 active;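 active means inhibition above the mean of compounds lying between control limits plus 3 SD, set per campaign, cut at about 8.5% in these data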;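 further: 0% = DMSO-only wells as the low control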
Target sequence (P78536 215-824 limits assumed): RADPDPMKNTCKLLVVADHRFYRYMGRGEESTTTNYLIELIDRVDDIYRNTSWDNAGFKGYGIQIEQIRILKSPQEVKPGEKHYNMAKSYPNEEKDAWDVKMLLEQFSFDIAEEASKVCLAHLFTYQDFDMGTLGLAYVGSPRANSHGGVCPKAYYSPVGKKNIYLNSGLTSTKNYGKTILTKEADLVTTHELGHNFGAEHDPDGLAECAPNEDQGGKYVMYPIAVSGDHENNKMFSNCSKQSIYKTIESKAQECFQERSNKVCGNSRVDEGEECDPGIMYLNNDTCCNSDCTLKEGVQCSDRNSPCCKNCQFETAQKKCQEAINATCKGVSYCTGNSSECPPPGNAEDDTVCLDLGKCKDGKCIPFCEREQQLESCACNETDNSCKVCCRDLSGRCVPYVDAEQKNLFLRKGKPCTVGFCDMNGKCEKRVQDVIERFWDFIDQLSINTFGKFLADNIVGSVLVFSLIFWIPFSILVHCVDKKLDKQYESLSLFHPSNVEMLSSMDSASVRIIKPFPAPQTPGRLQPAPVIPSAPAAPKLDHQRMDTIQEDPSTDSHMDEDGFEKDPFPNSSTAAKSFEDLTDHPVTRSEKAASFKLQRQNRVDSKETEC
proKLK7 act – activates the human kallikrein-7 zymogen | purified proKLK7, EDANS-DABCYL substrate fluorescence; 100% is mature enzyme control, 0% vehicle | activation, % at 7 µM | 0.9% of 370,000 active;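 active means activation above the mean of all tested compounds plus 3 SD, computed per campaign excluding outliers beyond control limits, cut at about 13% in these data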
An asterisk follows results filed as active; i = inactive; nt = no result given. Hits are enriched below; roughly 4.6% of the tested compounds scored in any of these assays.

SMILES	ADAM10 inh	FAS-TE inh	GRIN3A LBD mod	ADAM17 inh	proKLK7 act
Cc1cccc(NP(=O)(Oc2ccccc2F)Oc2ccccc2F)c1C	15.4	28.0	23.6*	2.9	0.0
C=CCn1c(O)c(C=NC2CCN(Cc3ccccc3)CC2)c(=O)[nH]c1=O	-2.8	-4.3	0.4	-4.3	-0.7
COc1ccc(-c2cc(=NCC(=O)O)c3ccccc3o2)cc1	nt	-3.4	13.3*	nt	nt
Cc1cccc(C)c1NC(=O)c1cccn(Cc2ccc3c(c2)OC(F)(F)O3)c1=O	-5.2	26.8	-3.6	-3.7	0.3
c1ccc(CCN2CCC3CCNC3C2)cc1 (stereo unspecified)	-8.9	nt	nt	-2.8	0.1
O=C(NCCN1CCC2(CC1)C(=O)NCN2c1ccccc1)c1ccc(F)c(F)c1	-7.9	nt	nt	-6.4	0.2
O=C(Nc1cccc(C(F)(F)F)c1)c1cccn(Cc2ccc3c(c2)OC(F)(F)O3)c1=O	-0.4	36.1	24.5*	-2.3	-0.8
Oc1cc(O)cc(/C=C/c2ccc(O)cc2O)c1	nt	-8.7	11.3*	nt	nt
Cc1cc(N2CCNC[C@H]2C)ccc1N1CCN[C@H](C)C1	-2.5	nt	nt	4.0	0.3
CC(C)(C)n1nnnc1C1CN=C(c2ccccc2)c2ccccc2N1 (stereo unspecified)	-6.7	nt	nt	-1.4	-0.7
Cc1ccc(OP(=O)(NCc2ccccc2)Oc2ccc(C)cc2)cc1	2.6	26.7	13.4*	2.3	0.1
CCC(C)NC(=O)c1c(N)n(Cc2ccc3c(c2)OCO3)c2nc3ccccc3nc12 (stereo unspecified)	-79.7	18.7	15.0*	-22.6	-4.3
O=C(Nc1cccc(Cl)c1)OC1CN2CCC1CC2 (stereo unspecified)	14.0	19.8	41.7*	8.2	0.5
COC(=O)C1=C(c2ccc(F)cc2F)C[C@@H]2CC[C@H]1N2C(=O)NCc1ccc(F)cc1	75.8*	0.1	-0.8	-2.5	0.1
COC(=O)C1=C(c2ccc(F)cc2OCc2ccccc2)C[C@@H]2CC[C@H]1N2C(=O)NCc1ccc2c(c1)OCO2	21.6*	24.8	-1.4	6.9	0.9
COc1ccc(Cc2cn(C)c(N)n2)cc1	-10.7	nt	nt	-4.7	-0.5
N#CCC[C@@H]1CC[C@]2(CCCN(Cc3ccncc3)C2)O1	-5.3	nt	nt	-4.1	0.0
COc1cc(C(=O)Nc2ccc(Br)cc2C(=O)c2ccccc2)cc(OC)c1OC	1.9	-3.1	0.8	0.5	25.6*
C[C@H]1CNCCN1c1ccc(N2CC[C@H](O)C2)c(C#N)c1	-55.9	nt	nt	-15.1	1.3
Cc1c(N=Nc2c(O)n(Cc3ccccc3)c(=O)[nH]c2=O)c(=O)n(-c2ccccc2)n1C	-0.7	-12.7	14.8*	1.0	0.1
CC(C)Oc1cccc(NC(=O)c2cccn(Cc3ccc4c(c3)OC(F)(F)O4)c2=O)c1	-3.3	46.8	6.8	0.2	-0.9
O=C(NCc1ccccc1)c1cccn(Cc2ccccc2)c1=O	-104.7	2.6	-1.3	-34.5	0.6
Cc1cc2c(C(C)C)c(O)c(O)c(C=O)c2c(O)c1-c1c(C)cc2c(C(C)C)c(O)c(O)c(C=O)c2c1O	41.1*	48.0	nt	12.2*	1.1
O=C(c1cc(C(=O)NCc2ccccc2)c(=O)n(Cc2ccccc2)c1)c1cc(Cl)ccc1O	0.8	20.7	13.1*	-0.7	0.2
COCCCn1c(N)c(C(=O)Nc2ccccc2)c2nc3ccccc3nc21	-32.4	35.4	3.7	-17.0	-6.2
SMILES	ADAM10 inh	FAS-TE inh	GRIN3A LBD mod	ADAM17 inh	proKLK7 act
C=C(C)[C@@]12OC3(c4ccccc4)O[C@@H]1C1[C@@H]4O[C@]4(CO)[C@@H](O)[C@]4(O)C(=O)C(C)=C[C@H]4[C@@]1(O3)[C@H](C)[C@H]2OC(=O)/C=C/C=C/c1ccccc1 (stereo partly specified)	nt	57.0*	2.1	nt	nt
Nc1c(C(=O)OCc2ccccc2)c2nc3ccccc3nc2n1Cc1cccs1	i	16.4	14.4*	-248.3	-23.2
Cc1ccc2nc(-c3ccc(CN4CCC(n5c(=O)[nH]c6cc(Cl)ccc65)CC4)cc3)c(-c3ccccc3)nc2c1	-110.6	nt	nt	-21.1	-12.4
O=c1[nH]c(=O)n(CCC2=CCCCC2)c(O)c1C=NC1CCN(Cc2ccccc2)CC1	-6.0	0.2	-4.2	8.9*	0.0
CN1CN(c2ccccc2)C2(CCN(CCCSc3ccccc3NC(=O)/C=C/c3ccccc3)CC2)C1=O	7.7	14.2	-3.0	14.0*	0.2
C=C1C(O)[C@@H]2O[C@]3(CC[C@H](/C=C/C(C)[C@@H]4CC(C)=CC5(O[C@H](C[C@@](C)(O)C(=O)O)CCC5O)O4)O3)CC[C@H]2O[C@@H]1C(O)CC(C)[C@H]1OC2(CCCCO2)CCC1C (stereo partly specified)	nt	nt	12.9*	nt	nt
c1ccc(C2OCCN3CCCCC23)cc1 (stereo unspecified)	-1.0	-16.5	10.9*	-2.5	0.2
CC1C2Cc3ccc(O)cc3C1(C)CCN2CC1CC1 (stereo unspecified)	-7.9	nt	nt	0.0	-0.1
C[N+](C)(C)CC(=O)O	3.1	-4.9	13.2*	-1.4	0.4
O=[N+]([O-])c1ccc(N2CCCCCC2)c2ncccc12	5.0	15.8	21.2*	1.5	-0.2
NS(=O)(=O)c1ccc(N=Nc2c(O)[nH]c(=S)[nH]c2=O)cc1	-9.2	-0.5	0.4	-2.0	-0.9
COC(=O)C1=C(c2ccc(F)cc2OCc2ccccc2)C[C@@H]2CC[C@H]1N2C(=O)NCc1cccc(F)c1	13.0	19.8	-0.2	1.1	0.3
O=C(Nc1ccc(Cl)cc1)N1CC2CC(C1)c1cccc(=O)n1C2 (stereo unspecified)	1.1	-1.1	10.7*	-6.5	0.8
CCN(CC)CCCN=Cc1c(O)n(-c2cccc(C)c2C)c(=O)[nH]c1=O	-1.1	-5.4	10.8*	-1.8	0.2
O=C(NCCN1CCC2(CC1)C(=O)NCN2c1ccccc1)c1cccnc1Cl	-13.6	nt	nt	-2.1	0.4
CCOC(=O)CC[C@@H]1CC[C@]2(CCCN(Cc3ccncc3)C2)O1	-6.0	nt	nt	-4.6	0.2
COC(=O)C1=C(N)Oc2c(c(=O)oc3ccccc23)[C@]12C(=O)N(C)c1ccccc12	-3.3	-2.5	16.9*	-1.3	-0.1
O=C(CNC(=O)c1ccc(Br)cc1)Nc1ccc(Br)cc1C(=O)c1ccccc1	-1.4	20.9	-1.1	1.3	0.6
O=c1[nH]c(=O)n(CC2CCCO2)c(O)c1/C=C1\C=Nc2ccccc21 (stereo unspecified)	-3.9	-4.1	-1.5	-2.3	-0.3
Cc1ccc(N2C(=O)NC(=O)/C(=C/C=C/c3ccco3)C2=O)cc1	-5.1	-8.8	0.8	-1.2	1.0
CCOC(=O)CC[C@@H]1CC[C@]2(CCCN(Cc3ccccn3)C2)O1	-4.5	nt	nt	-3.0	-0.6
CCN(CC)c1ccc(/C=C2\C(=O)NC(=O)N(Cc3ccco3)C2=O)cc1	-1.5	-11.6	23.6*	-1.3	0.2
COC(=O)[C@H]1C[C@@]2(C)c3ccccc3N[C@H]2N1	-2.1	nt	nt	2.0	1.0
